Screening data: PubChem BioAssay, University of Pittsburgh Molecular Library Screening Center
HIV RNase H inh – inhibitors of HIV-1 reverse transcriptase RNase H; P04585; RT-RNase H RNA/DNA duplex cleavage, fluorescence; inhibition, % at 10 µM; 65,000 compounds, 1.9% hits; in the data active = inhibition above about 50%
* = called active by the depositor. This excerpt belongs to a sample that is enriched for hits.

SMILES | HIV RNase H inh
O=c1nc2s/c(=C\c3ccco3)c(=O)n2nc1Cc1ccc(F)cc1 | 53*
O=c1c2cc(-c3ccccc3)sc2ncn1/N=C/c1ccco1 | 17
COc1cc(C(=S)N2CCCCC2)ccc1OCC(=O)N1CCCC1 | 13
COc1ccc(OC)c(S(=O)(=O)N(C)CC(=O)N2CCN(c3ccccc3F)CC2)c1 | -3
CCCCN(CC)S(=O)(=O)c1ccc(C(=O)Nc2nnc(-c3ccccc3Cl)o2)cc1 | -5
COC(=O)c1ccc2c(c1)N(Cc1nc(-c3cccc(Cl)c3)oc1C)C(=O)C1CCCN21 (stereo unspecified) | 20
O=C(Nc1nnc(C2CCCC2)s1)C1CCC1 | 3
Cc1cc(NC(=O)COC(=O)CCCOc2ccc(Cl)cc2C)no1 | 9
CCOC(=O)CC1=CC(C)(CC(=O)OCC)C(C#N)(C#N)C(N)=C1C#N (stereo unspecified) | 7
CCn1c(CSc2nnc(-c3ccc4c(c3)OCO4)o2)nc2cc(S(=O)(=O)N(C)C)ccc21 | -10
COCCN1CC(O)=C(c2nc3ccccc3c(=O)[nH]2)C1=N | -8
CC(C)OC(=O)C1C(=O)CC(C)(O)C(C(=O)OC(C)C)C1c1cccc(O)c1 (stereo unspecified) | -7
CCOC(=O)c1sc2nc(-c3ccco3)c3c(c2c1N)CC(C)(C)OC3 | 90*
CCOC(=O)c1sc(N)c(C#N)c1CSc1nnc(C2CCCCC2)n1N | 16
Cc1cc(C(F)(F)F)nc(SCC(=O)Nc2ccccc2)n1 | -10
COc1cc(OC)cc(C(=O)NCC(=O)N2CCC(C)CC2)c1 | -3
COc1ccc(NC(=O)CSc2nnc(-c3cccs3)n2-c2ccccc2)cc1 | -4
COC(=O)c1sc(=S)n(-c2cc(F)ccc2F)c1N | 72*
COc1cc(C2C(C#N)=C(N)Oc3cc(O)ccc32)cc2c1OCO2 (stereo unspecified) | -46
COC(=O)Nc1ccc(C)c2nsnc12 | -8
COc1ccc(OCC(=O)Nc2ccc(C)cc2)cc1 | -9
CCCOc1nc2c(c(=O)n(C)c(=O)n2C)n1Cc1cccc2ccccc12 | -39
CN1c2cccc3cccc(c23)N(C)C1(C)C | 2
CCCCOc1ccc(/C=c2\sc3ncnn3c2=O)cc1 | 15
CCCCCOC(=O)CSc1nnc(-c2ccccc2)c(=O)[nH]1 | 6
SMILES | HIV RNase H inh
CCCCc1nc(N2CCOCC2)c(C#N)c2c1COC(C)(C)C2 | -4
O=C(Nc1ccc(Cl)cc1)Nc1ccc(N2CCOCC2)cc1 | 7
N#CC1=C2SCN(Cc3ccco3)CN2C(=O)CC1c1cccc2ccccc12 (stereo unspecified) | 57*
N#CC1=C(N)Oc2cc3c(cc2C1c1ccc(Cl)cc1)OCO3 (stereo unspecified) | 55*
Cc1oc2c(O)c(O)ccc2c(=O)c1-c1ccccc1 | 70*
CCOC(=O)NC1(Nc2ccc(Cl)cn2)Oc2ccccc2O1 | 57*
CCOC(=O)c1sc(NC(=O)COC(=O)Cn2cnc3ccccc32)c(C(=O)OCC)c1C | -4
CCOC(=O)c1ccccc1NC(=O)Cn1cnc2c(cnn2-c2ccccc2)c1=O | -14
O=C(CN1C(=O)C2C3C=CC(C3)C2C1=O)N1CCc2ccccc2C1 (stereo unspecified) | 0
COc1cc(C(=S)N2CCCC2)cc(Cl)c1O | 71*
CCn1cc(C(=O)NCc2cccs2)c(=O)c2cc(S(=O)(=O)N3CCOCC3)ccc21 | 7
CC(C)Cn1c(N)c(C(=O)CSc2ccc3c(c2)OCCO3)c(=O)n(C)c1=O | 9
CC(C)(C)NC(=O)c1ccccc1-c1nc(-c2ccccc2Cl)no1 | -13
CCN1CCN(S(=O)(=O)c2ccc(S(=O)(=O)N(CC)Cc3ccccc3)cc2)CC1 | 6
COc1cccc(C2C(C(=O)c3sc(C)nc3C)=C(O)C(=O)N2CCN(C)C)c1OC (stereo unspecified) | -4
CC(C(=O)NCc1ccc2c(c1)OCO2)N1c2cccc3cccc(c23)S1(=O)=O (stereo unspecified) | -14
COc1cc(N2CCCC2)c(OC)cc1/C=c1/sc2nc3ccccc3n2c1=O | 10
Cc1ccc2oc(-c3ccc(NC(=O)c4ccc5c(c4)OCO5)cc3)nc2c1 | 64*
CCOc1ccc(S(=O)(=O)N2CCc3ccccc3C2)cc1 | -8
COc1cc(S(=O)(=O)Nc2ccccc2C)ccc1Cl | -56
CC(C)C(c1nnnn1C1CCCC1)N1CCN(C(=O)c2ccco2)CC1 (stereo unspecified) | -5
c1csc(CSc2nc3ccccc3s2)c1 | -16
CCn1c(-c2ccc(F)cc2)n[nH]c1=S | -2
CCOC(=O)C1C(=O)NC(SCC(=O)OC)=C(C#N)C1c1ccccc1OCC (stereo unspecified) | 37
Cc1cc(NC(=O)c2ccc(S(=O)(=O)N3CCCC3)cc2)nc2c1c(=O)oc1ccccc12 | 72*
SMILES | HIV RNase H inh
Cc1nn(-c2ccccc2)c2sc(C(=O)OCc3nnc(-c4ccccc4)o3)cc12 | -45
O=C(CSc1ncnc2nc[nH]c12)N1CCOCC1 | -6
CCSC1=C(C#N)C(c2ccc(OC)c(OC)c2)CC(=O)N1 (stereo unspecified) | -7
C=CCn1c(C(C)NC(=O)COC)nc2ccccc21 (stereo unspecified) | -7
Cc1ccc(N2C(=O)C3C(C2=O)C2C=CC3C23CC3)cc1 (stereo unspecified) | 1
O=C(CSc1nnnn1-c1ccccc1)Nc1nc(-c2ccccc2)ns1 | -30
